Results: PubChem BioAssay AID493248 (Broad Institute, 2011)
The whole screen tested about 2,300 compounds, of which about 1,400 (61%) were called active. Not shown: some 7% with an inconclusive outcome. No rule for the calls is given here. The set was probably picked from earlier hits. Only a sample is shown. Entries with a potency or affinity are not part of this list.

target: FAD-linked sulfhydryl oxidase ALR (Homo sapiens) (UniProt P55789); experiment: ALR-catalysed DTT oxidation blockers – biochemical, H2O2 detection, luminescence, cherry-pick, dose response (AID 493248); details: purified ALR, H2O2 HRP-luminol luminescence; at 10 µM (top of the series)
Sequence (P55789 whole entry, looked up): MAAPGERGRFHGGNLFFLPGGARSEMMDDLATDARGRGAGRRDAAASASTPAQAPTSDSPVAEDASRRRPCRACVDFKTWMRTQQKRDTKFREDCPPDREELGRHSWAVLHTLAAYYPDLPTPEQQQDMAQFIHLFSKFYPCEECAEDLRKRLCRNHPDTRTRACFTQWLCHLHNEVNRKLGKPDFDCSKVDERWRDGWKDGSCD

SMILES	activity change, negative = inhibition
O=c1[nH]c(/C=C\c2ccccc2F)nc(O)c1[N+](=O)[O-]	-17.7%
O=C(CNS(=O)(=O)c1ccccc1)N/N=C/c1ccc(O)cc1	-113%
Cc1nc2cccc(C(=O)Oc3ccc([N+](=O)[O-])cc3)c2o1	-34.6%
CC1CC(C)CN(C(=O)c2ccc(-c3ccc([N+](=O)[O-])cc3)o2)C1 (centres undefined)	-37.5%
O=C(NCc1cccs1)C1CCN(S(=O)(=O)c2cccc3cccnc23)CC1	3.4%
CCN(CCNC(=O)CN(C)S(=O)(=O)c1cccc2nsnc12)c1ccccc1	-59.9%
CCCCN(CCCC)c1ccc(C(=O)c2ccccc2C(=O)O)c(O)c1	-56.2%
Cc1ccc(N=c2oc3cc(O)ccc3cc2C(N)=O)cc1	-84.9%
CC/C(=N\NC(=O)CCC(=O)NCc1ccccc1)c1ccc(O)cc1	-98.7%
Cc1nn(C)c(C)c1Sc1ccccc1N	-14.3%
Cc1nc(N2CCN(c3ccccc3)CC2)[nH]c(=O)c1C	-42.3%
Nc1ccc2oc(=O)c(-c3ccccc3)cc2c1	-86.7%
Cc1ccc(N2CCN(C(=O)N3CCCC3)CC2)cc1C	-10.1%
COc1cccc(CNc2nc3ccccc3n2CCN2CCCCC2)c1OC	-11.4%
Cn1ccnc1SCc1cccc([N+](=O)[O-])c1	7.58%
COc1cc(/C=C2\SC(=S)N(NC(C)=O)C2=O)ccc1OC(=O)c1ccco1	-26.5%
CSc1cccc(NC(=O)c2ccco2)c1	-98.6%
Cc1cc(NC(=O)c2ccco2)sc1C	-98.7%
COc1ccc(S(=O)(=O)N2Cc3ccccc3CC2C(=O)Nc2ccc(O)cc2)cc1OC (centres undefined)	349%
COc1ccc(SCCc2ccncc2)cc1	-20.1%

SMILES	activity change, negative = inhibition
O=C(C1CCC1)N1CCN(c2ccc(Cl)cc2)CC1	-43.9%
CCCC(=O)N1c2ccc(-c3csc(N)n3)cc2CC1C (centres undefined)	-16.4%
Cc1cc(N/N=C/c2ccco2)c2ccccc2n1	-3.59%
Cc1cc(N/N=C/c2ccccc2F)c2ccccc2n1	-22.6%
CC(=O)N1CCN=C1SCc1ccc(Cl)cc1	-8.99%
S=c1[nH]ncn1/N=C/c1ccccc1	-73%
O=C(Cn1cnc2ccccc21)N/N=C/c1ccccn1	0.505%
COc1ccc(NC(=O)Nc2ccc3nccnc3c2)cc1	105%
Cc1ccc(N(C(=O)c2ccc(Br)o2)C2C=CS(=O)(=O)C2)cc1 (centres undefined)	-13.3%
Cc1oc(C(=O)Nc2ccc(C(=O)O)cc2)cc1COc1ccccc1	-25.3%
CC1=C(C)CS(=O)N(S(=O)(=O)c2ccccc2)C1 (centres undefined)	-41.8%
O=C(NCCN1CCN(c2ccccc2)CC1)c1cccc(Cl)c1	-76.5%
O=C(Cc1c(C(=O)O)[nH]c2ccccc12)NCCN1CCN(c2cccc(Cl)c2)CC1	-54.4%
CC(C)CN(CC(C)C)c1nnc(N)s1	16.8%
O=C(Nc1nc2ccc(S(=O)(=O)N3CCCCC3)cc2s1)c1ccncc1	-6.5%
Cc1cccc(-c2n[nH]c(=S)n2/N=C/C=C/c2ccco2)c1	-98%
COc1c(/C=N/Nc2ccc(C(=O)O)cc2)c(CCN(C)C(C)=O)cc2c1OCO2	-95.6%
CC1CN(c2ccccc2)NC1=O (centres undefined)	23.1%
O=C(NCc1cccs1)c1nc2c(nnn2Cc2ccccc2Cl)c(=O)[nH]1	-7.82%
Cc1ccc(N=Nc2c(N)[nH]n3c(=O)cc(C)nc23)cc1	-55.4%

SMILES	activity change, negative = inhibition
Cc1n[nH]c(C)c1Sc1ccccc1N	54.6%
COc1cc(OC)cc(-c2cn[nH]c2N)c1	-60.4%
Cc1nc(NS(=O)(=O)c2ccccc2C)c2c3c(sc2n1)CCC3	-0.709%
CC1CCc2c(sc(NC(=O)c3ccccc3C(=O)O)c2C#N)C1 (centres undefined)	-85.9%
COc1cccc(NC(=O)c2cc(OC)c(OC)c(OC)c2Br)c1	4.6%
CCCCNc1cc(NC(C)=O)cc2cc(OC)c(OC)cc12	-66.6%
O=S(=O)(Nc1ncnc2sc3c(c12)CCC3)c1cc(F)ccc1F	5.9%
CCC1(C)OC(=O)NN(c2ccc(C)cc2)C1(C)O (centres undefined)	-35.5%
COc1ccc(-c2cc(C(=O)NN)[nH]n2)cc1OC	-15.4%
Cc1ccc(O)c(-c2cc(C(=O)NCc3ccncc3)[nH]n2)c1	-50.3%
O=C(Nc1ccccc1F)c1ccc(Cn2cc(Cl)cn2)cc1	-100%
Cn1nnc2c[n+](CC(=O)c3ccc(Cl)cc3)cc(Br)c21	-31%
Cc1cccc(-n2c(-c3ccncc3)n[nH]c2=S)c1	-2.76%
Cc1cc(-c2n[nH]c(=S)n2-c2ccc(C)c(C)c2)no1	-43%
Cc1ccc(-n2c([C@@H]3C[C@H]3c3ccccc3)n[nH]c2=S)cc1	-34.6%
COc1ccc(-c2n[nH]c(=S)n2-c2ccc(C)cc2)cc1OC	3.4%
O=C(Cn1cc(C(F)(F)F)ccc1=O)N/N=C/c1ccc(O)cc1	174%
COc1cc(/C=N/Nc2ccc(C(F)(F)F)cn2)ccc1O	-15%
COC(=O)Cc1c(C)c2ccc(OC(=O)c3ccccc3)cc2oc1=O	31.5%
